Experimental data published in PubChem BioAssay AID501 (PCMD, 2006).
In all, about 62,000 compounds went through this assay and about 35 (0.06%) were called active. Rule as the data show it: active = inhibition above about 32% (passing the limit was not always enough); inconclusive = no clear call, values can overlap the other calls. The sample as a whole holds a higher share of actives than the screen did.

target: Cathepsin S (Homo sapiens) (UniProt P25774); experiment: inhibitors of human cathepsin S, biochemical, compound mixtures (AID 501); conditions: recombinant cathepsin S, AMC dipeptide fluorescence, pooled mixtures; stronger effect = higher value;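 tested at 5 µM per compound within 10-compound mixtures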;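 also: 0% = enzyme without compound and 100% = blank without enzyme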
Sequence (P25774 115-331 limits assumed): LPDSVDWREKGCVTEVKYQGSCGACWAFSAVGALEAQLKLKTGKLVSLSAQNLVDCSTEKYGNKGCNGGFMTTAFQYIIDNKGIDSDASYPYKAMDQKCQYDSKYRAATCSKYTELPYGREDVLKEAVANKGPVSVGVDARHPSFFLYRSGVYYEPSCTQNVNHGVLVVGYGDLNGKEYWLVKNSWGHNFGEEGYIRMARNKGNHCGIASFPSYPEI

Row | Structure (SMILES) | inhibition
1 | Cc1c2cnn(-c3ccccc3)c(=O)c2c(C)n1CCCC(=O)N1CCN(C)CC1 | -3.9% (inactive)
2 | O=C1c2ccccc2C(=O)N1c1ccccc1S(=O)C(F)(F)F (centres undefined) | 16.1% (inactive)
3 | Cc1nn(C)c(C)c1S(=O)(=O)N1CCc2ccccc21 | -5.94% (inactive)
4 | CC(=O)Nc1cc2ccc(OC(C)=O)cc2oc1=O | -31.5% (inactive)
5 | CC(=O)c1cnc(Nc2nc(C)c3cc(C)ccc3n2)nc1C | -5.6% (inactive)
6 | Cc1ccccc1N1CC(c2nc3ccccc3[nH]2)CC1=O (centres undefined) | -1.51% (inactive)
7 | CCOC(=O)c1sc(=S)n2c1[nH]c(=O)c1ccc(C(=O)OC)cc12 | -0.96% (inactive)
8 | COc1ccccc1NC(=O)CSc1nnc(Cn2nnc(-c3ccccc3)n2)n1-c1ccccc1 | -0.79% (inactive)
9 | COc1ccc(N(C(=O)c2cccnc2)S(=O)(=O)c2ccc3c(c2)n(C)c(=O)n3C)cc1 | -5.68% (inactive)
10 | CC(C)(CSc1nncn1/N=C/c1ccco1)NS(=O)(=O)c1ccc(Cl)cc1 | 6.83% (inactive)
11 | COc1cccc(-c2nc3n(n2)C(c2ccccc2Cl)C(C(N)=O)=C(C)N3)c1 (centres undefined) | -4.19% (inactive)
12 | O=C(NCCCN1CCOCC1)c1cc(-c2ccc(Cl)cc2)on1 | -0.13% (inactive)
13 | COC(=O)c1ccc(NC(=O)CN(c2ccc(C)cc2)S(=O)(=O)c2c(C)n[nH]c2C)cc1 | -7.46% (inactive)
14 | CCc1c(C)nc(N)n2c(SCC(=O)N3CCN(c4ccccc4)CC3)nnc12 | -12.8% (inactive)
15 | COc1ccc(C(=O)Nc2ccc3c(c2)OCO3)cc1OC | -4.12% (inactive)
16 | O=C(O)C1C2C=CC(C2)C1C(=O)N1CCN(CCO)CC1 (centres undefined) | 3.18% (inactive)
17 | Cc1noc(NS(=O)(=O)c2ccc(N3CC(O)=C(c4ccccc4)C3=N)cc2)c1C | -12.9% (inactive)
18 | O=C(Cn1cc2c(n1)CCCCC2)NCCN1CCOCC1 | 7.2% (inactive)
19 | CCNS(=O)(=O)c1ccc(NC(=O)Nc2cccc(C(F)(F)F)c2)cc1 | -6.53% (inactive)
20 | Cc1ccccc1NC(=O)CNc1ccccc1N1CCCCC1 | -4.53% (inactive)
21 | CCc1cc2c(=O)c(-c3ccon3)c(N)oc2cc1OC | -1.48% (inactive)
22 | CCOC(=O)N1CCC(NC(=O)CCc2cn(C)c3ccccc23)CC1 | -4.61% (inactive)
23 | Cc1nn(-c2ccccc2)c2sc(C(=O)N(Cc3ccco3)C(C)C(=O)NC(C)(C)C)cc12 (centres undefined) | 13.8% (inactive)
24 | C#CCN1CC(C)/C(=N/O)CC1C (centres undefined) | -8.55% (inactive)

Row | Structure (SMILES) | inhibition
25 | CCN(CC)S(=O)(=O)c1ccc(NC(=O)CN(c2cccc(F)c2)S(C)(=O)=O)cc1 | -8.46% (inactive)
26 | COc1cc2ccccc2cc1C(=O)Nc1ccc(S(=O)(=O)Nc2cc(C)on2)cc1 | -7.28% (inactive)
27 | CC(=O)Nc1nc(C)c(Cc2ccccc2)c(=O)[nH]1 | -3.33% (inactive)
28 | C=CCn1c(SCc2cc(C(=O)OC)c(C)o2)nnc1-c1ccncc1 | -3.76% (inactive)
29 | CCN(CC)P(=O)(/C(Cl)=C\Nc1c(C)n(C)n(-c2ccccc2)c1=O)N(CC)CC | 0.845% (inactive)
30 | Cc1ccc(-n2c(SCC(=O)Nc3ccc4c(c3)OCO4)nnc2-c2ccoc2C)cc1 | 7.19% (inactive)
31 | O=S(=O)(NCCNS(=O)(=O)c1ccccc1)c1ccccc1 | -7.43% (inactive)
32 | CC(C)N1C(=O)C2C(C(=O)NC3CCCCC3)C3C=CC2(O3)C1C(=O)NC1CCCC1 (centres undefined) | -8.37% (inactive)
33 | Cc1cnc(NC(=O)CSc2nnc(-c3ccccc3)n2Cc2ccccc2)s1 | 11.8% (inactive)
34 | CSCC[C@H](NC(=O)NCCc1ccc(F)cc1)C(=O)O | -4.51% (inactive)
35 | Cc1ccc(NC(=O)CS(=O)CC(=O)N(c2ccccc2)C(C)C(=O)NC2CCCC2)cc1 (centres undefined) | -27.8% (inactive)
36 | CCOc1ccc2[nH]c(=O)c(CN(Cc3nnnn3Cc3ccccc3)CC3CCCO3)cc2c1 (centres undefined) | 6.16% (inactive)
37 | Cc1cc(C)nc(SCc2ccccc2C#N)n1 | -2.31% (inactive)
38 | Cn1cnc2c1c(=O)n(Cc1c(Cl)cccc1Cl)c(=O)n2C | -2.21% (inactive)
39 | CCn1ncc(Br)c1C(=O)Nc1cc(C)ccc1F | 6.74% (inactive)
40 | Cc1cc(Nc2cccc(C)c2C)n2ncnc2n1 | -1.92% (inactive)
41 | CCCCc1cc(=O)oc2cc(C)cc(OCc3nn[nH]n3)c12 | 1.43% (inactive)
42 | COC(=O)[C@H](CCSC)NC(=O)Nc1ccc(OC)cc1 | -1.09% (inactive)
43 | COc1cc(C(=O)N(Cc2ccc(N(C)C)cc2)C2CCS(=O)(=O)C2)cc(OC)c1OC (centres undefined) | 0.64% (inactive)
44 | CC(=O)Nc1cccc(NC(=O)c2c(-c3ccccc3)noc2C)c1 | -5.8% (inactive)
45 | Cc1cc(Cl)ccc1N1C(=O)CC(SCCC(=O)O)C1=O (centres undefined) | 1.91% (inactive)
46 | COc1ccc(C)cc1NC(=O)c1[nH]c(C)c(C(C)=O)c1C | -3.92% (inactive)
47 | O=C(CN(c1ccc2c(c1)OCCO2)S(=O)(=O)c1ccccc1)Nc1ccc2c(c1)OCO2 | 8.94% (inactive)
48 | CCOC(=O)c1sc(N(Cc2ccccc2)C(=O)CN2C(=O)CN(C)C2=O)nc1C | -1.84% (inactive)

Row | Structure (SMILES) | inhibition
49 | Cn1c(=O)[nH]c(=O)c2c1nc(N1CCCCCC1)n2CC(=O)c1ccccc1 | 12.8% (inactive)
50 | CCn1c(=O)cc(OCC(=O)NCCCN2CCN(c3cccc(Cl)c3)CC2)c2ccccc21 | 4.46% (inactive)
51 | CCCNS(=O)(=O)c1ccc(CCC(=O)NCc2cccnc2)cc1 | -3.48% (inactive)
52 | CC(NC(=O)CN1CCN(Cc2ccc(Cl)cc2)C1=O)c1ccc2c(c1)OCCO2 (centres undefined) | 55.3% (inactive)
53 | O=C(NC(c1ccccc1)c1ccccc1)N1CCN(CCO)CC1 | 10.9% (inactive)
54 | CC1=C(C(=O)OCc2ccccc2)C(c2ccco2)n2ncnc2N1 (centres undefined) | 6.81% (inactive)
55 | CCOC(=O)CSc1nnc(CNc2ccc(F)cc2)o1 | -5.03% (inactive)
56 | O=C(CN1CCN(c2ncc(C(F)(F)F)cc2Cl)CC1)Nc1ccc2c(c1)OCO2 | 13.5% (inactive)
57 | CCOC(=O)CNC(=O)CSc1nnc(COc2ccc(Cl)cc2)n1CC | 17% (inactive)
58 | COc1ccc(Br)cc1S(=O)(=O)N1CCN=C1C | -2.2% (inactive)
59 | CCn1cc(C(=O)N2CCN(Cc3ccc4c(c3)OCO4)CC2)c2cc(OC)c(OC)cc2c1=O | 0.555% (inactive)
60 | Cc1ccc(-c2nc(CS(=O)CC(=O)N3CCN(c4ncccn4)CC3)c(C)o2)cc1 (centres undefined) | 7.31% (inactive)
61 | CCOC(=O)c1c(NC(=O)c2ccc(Br)o2)sc2c1CCCC2 | -2.96% (inactive)
62 | O=C(C1CCN(CC2CCCCC2)CC1)N1CCCC1 | -3% (inactive)
63 | Cc1c(-c2nn(C)c(=O)c3ccccc23)oc2ccc(F)cc2c1=O | 21.9% (inactive)
64 | COc1ccc(-c2cc3n(n2)CCc2nc4ccccc4n2-3)cc1 | -5.35% (inactive)
65 | Cc1ccc(C(=O)NCC2CCCO2)o1 (centres undefined) | 0.56% (inactive)
66 | CCOC(=O)CCCNC(=O)CN1C(=O)NC(CCc2ccccc2)C1=O (centres undefined) | -3.72% (inactive)
67 | Cn1c(=O)cc(SCC(=O)N2CCCC2)c2cc(Cl)ccc21 | 1.36% (inactive)
68 | CC(C)c1ccc(NS(=O)(=O)c2cn(C)c(=O)n(C)c2=O)cc1 | -0.575% (inactive)
69 | Cc1cc(=O)[nH]c(SCC(=O)N2c3ccccc3CC2C)n1 (centres undefined) | 33.4% (inactive)
70 | Cn1c(C(=O)NCCN2CCc3ccccc3C2)cc2c(=O)[nH]c3ccccc3c21 | 45.6% (active)
71 | Cc1ccsc1CNn1cnnc1SCc1ccccc1F | -4.25% (inactive)
72 | COCCn1c(CN(Cc2ccccc2)Cc2ccccc2)nc2c1c(=O)n(C)c(=O)n2C | 9.43% (inactive)

Row | Structure (SMILES) | inhibition
73 | Cc1ccc(-c2noc(CSc3nnc(-c4ccccc4)n3C)n2)cc1 | -4.08% (inactive)
74 | O=C(COc1ncnc2ccccc12)NC(=O)NCc1ccccc1 | -8.35% (inactive)
75 | N#Cc1nc(N)nc(N(c2ccccc2)c2ccccc2)n1 | 49.2% (active)
76 | CC(C)n1c(SCC(=O)Nc2ccccc2N2CCCCC2)nc2c1c(=O)n(C)c(=O)n2C | -0.72% (inactive)
77 | COCCCn1c(CCC(=O)O)ccc1-c1ccc(F)cc1 | -19.4% (inactive)
78 | Cc1ccc(C(=O)Nc2ccc3c(c2)OCO3)cc1S(=O)(=O)N1CCCCC1 | 85.5% (active)
79 | CC(C)C[C@H](NC(=O)[C@@H]1O[C@H]1C(=O)O)C(=O)NCCCCN=C(N)N | 117% (active)
80 | CCCCSc1nnc(-c2ccc(C)cc2)o1 | 0.235% (inactive)
81 | C=CCNC(=O)C1CC=CCC1C(=O)O (centres undefined) | -2.51% (inactive)
82 | CCOC(=O)C1=C(CC)Nc2ccccc2N=C1NC(=O)c1cccc(S(=O)(=O)N2CCCC2)c1 | -5.2% (inactive)
83 | O=C(CC(NS(=O)(=O)c1ccc(Cl)cc1)c1ccco1)NC1CCCC1 (centres undefined) | -2.72% (inactive)
84 | Cc1ccc2c(c1)N(C(=O)CCC(=O)N1CCc3ccccc3C1)CCO2 | -12.7% (inactive)
85 | CCn1c(=O)cc(O)c2ccccc21 | 9.68% (inactive)
86 | CC(=O)Nc1ccc(-c2cn3cccnc3n2)cc1 | -4.08% (inactive)
87 | CCc1ccccc1NC(=O)CSc1nnc([C@@H](NC(=O)OC(C)(C)C)C(C)C)o1 | 9.29% (inactive)
88 | CCCc1nc(-c2ccccc2O)n(-c2ccccc2)n1 | -4.97% (inactive)
89 | O=C(NCc1ccco1)c1ccc(CS(=O)(=O)Cc2ccc(F)cc2)o1 | -5.21% (inactive)
90 | O=C(c1ccc(S(=O)(=O)N2CCOCC2)cc1)N1CCN(c2ccccc2)CC1 | -24.7% (inactive)
91 | Cc1cccc(N2CCN(C(=O)C3CCN(S(=O)(=O)c4cnc[nH]4)CC3)CC2)c1C | -2.09% (inactive)
92 | COc1ccccc1N1CCN(c2nc3ccccc3n3nnnc23)CC1 | 8.24% (inactive)
93 | CCOC(=O)c1c(C)c(C(=O)NCCc2ccc(S(N)(=O)=O)cc2)c(C)n1CC | -0.765% (inactive)
94 | CCOC(=O)C(C)Oc1cccc2c(=O)n(CC(=O)N3CCc4ccccc43)ccc12 (centres undefined) | -6.21% (inactive)
